Experimental findings from PubChem BioAssay AID504710 (Sanford-Burnham Center for Chemical Genomics, 2011) are described below.

Active and inactive are the calls of the source.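 The calls were made as follows: active = inhibition reaching about 16% in any single replicate (limit read from the data); inactive = the rest.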

Hexokinase HKDC1 (Homo sapiens), sequence (Q2TB90 whole entry, looked up): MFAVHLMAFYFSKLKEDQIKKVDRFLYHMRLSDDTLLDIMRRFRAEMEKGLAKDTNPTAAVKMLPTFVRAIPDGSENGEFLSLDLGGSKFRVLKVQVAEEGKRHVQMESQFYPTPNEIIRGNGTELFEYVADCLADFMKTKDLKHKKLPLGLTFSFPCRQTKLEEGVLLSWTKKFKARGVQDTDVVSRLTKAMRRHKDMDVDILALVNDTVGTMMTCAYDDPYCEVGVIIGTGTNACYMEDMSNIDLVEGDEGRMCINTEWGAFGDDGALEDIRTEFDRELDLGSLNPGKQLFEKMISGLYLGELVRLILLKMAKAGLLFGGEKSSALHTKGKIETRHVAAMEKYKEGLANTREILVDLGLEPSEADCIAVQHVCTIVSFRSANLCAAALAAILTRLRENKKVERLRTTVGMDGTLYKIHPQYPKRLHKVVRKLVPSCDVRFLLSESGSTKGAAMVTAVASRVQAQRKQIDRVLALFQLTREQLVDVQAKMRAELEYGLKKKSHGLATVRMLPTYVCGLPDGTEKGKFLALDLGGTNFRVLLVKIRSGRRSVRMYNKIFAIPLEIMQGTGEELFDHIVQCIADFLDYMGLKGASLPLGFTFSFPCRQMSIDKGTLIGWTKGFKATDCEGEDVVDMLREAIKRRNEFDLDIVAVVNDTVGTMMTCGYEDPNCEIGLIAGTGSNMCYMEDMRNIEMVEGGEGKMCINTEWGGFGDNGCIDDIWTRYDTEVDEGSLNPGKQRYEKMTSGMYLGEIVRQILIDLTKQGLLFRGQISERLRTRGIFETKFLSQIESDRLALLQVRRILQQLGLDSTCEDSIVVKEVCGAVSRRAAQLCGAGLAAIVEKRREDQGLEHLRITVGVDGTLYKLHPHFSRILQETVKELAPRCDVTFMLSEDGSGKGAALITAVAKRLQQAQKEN

This experiment has as its target Hexokinase HKDC1 (Homo sapiens) (UniProt Q2TB90). The experiment is described as follows: compounds lowering human HKDC1 activity – biochemical, single concentration, confirmation (AID 504710). The note with it: recombinant HKDC1, G6PDH/diaphorase/resazurin fluorescence; at 20 µM; active compounds read high. A general note: Resazurin is reduced to fluorescent resorufin, in cell work by metabolically active cells.
As a reminder, the inhibition is the change of the read-out against control, counted positive when it falls. Turning to `COC(=O)c1c(NC(C)=O)sc(Cc2ccccc2)c1C`, the inhibition was -37.8% (inactive).

As to `CCc1ccc(S(=O)(=O)/N=C2\C=C(Nc3cccc(C(=O)O)c3)C(=O)c3ccccc32)cc1`, the inhibition is 64.8% (active).

Regarding `CCOC(=O)Cn1c2ccc(F)cc2c2nc(C)sc21`, the inhibition is -36.6% (inactive).

For `COc1ccc(N2C3=C(CC4=C2CCCC4=O)C(=O)CCC3)cc1`, the inhibition is 47.1% (active).

As to `CC12CCC(C(=O)N/N=C/c3ccc(O)cc3O)(OC1=O)C2(C)C` (configuration not stated), the inhibition was -34.9% (inactive).

For `COc1ccccc1NC(=S)NN=C(C)c1ccccn1`, the inhibition was -61% (inactive).

On to `COc1cc(SC#N)ccc1N=Cc1c(C)[nH]n(-c2ccc(Cl)cc2)c1=O`, for which the inhibition was -38.2% (inactive).

`COCc1cc(C2C(C(=O)c3ccco3)=C(O)C(=O)N2CCOCCO)ccc1O` (configuration not stated): the inhibition was -40.1% (inactive).

As to `COc1cc(C2c3c([nH]c(=O)[nH]c3=O)Nc3ccc4ccccc4c32)cc(OC)c1OC` (configuration not stated), the inhibition was 43.5% (active).

With `COc1ccc2cc(CCNC(=O)c3ccc(S(=O)(=O)N4CCCC4)cc3)c(=O)[nH]c2c1`, the inhibition was 59.8% (active).

On to `Cc1cc(C)c(S(=O)(=O)Nc2cc(SCC(=O)O)c(O)c3ccccc23)cc1C`, for which the inhibition was 41.5% (active).

Turning to `CCN(CC)C(=O)c1ccc(C(=O)c2c(C)cc(C)cc2C)cc1`, the inhibition was -40.1% (inactive).

As to `O=c1c2ccccc2nc(/C=C/c2cccnc2)n1Cc1ccccc1`, the inhibition is 60.7% (active).

As for `O=C1C=CC(=O)C(C2=C3C(=O)N(CCc4ccccc4)CC(=O)N3CCC2)=C1`, the inhibition was 70.9% (active).

`COc1ccc(CN2C(=O)c3cccnc3C2O)cc1` (configuration not stated): the inhibition is 35.8% (active).

For `CC(=O)Oc1cccc2c1C(=O)C1CC=CC(OC(C)=O)C1C2=O` (configuration not stated), the inhibition was -65.8% (inactive).

Turning to `CC(C)(C)c1c(Cl)c(O)c(-c2ccccc2)c(=O)n1-c1ccccc1`, the inhibition was 40.9% (active).

Consider `Cc1ccc(S(=O)(=O)Nc2c(O)ccc3ccccc23)cc1`, for which the inhibition was 35.5% (active).

For the compound `S=C1Cc2ccccc2N1`, the inhibition was -192% (inactive).

Consider `Cn1c(SSc2ccc(-c3cccnc3)n2C)ccc1-c1cccnc1`, for which the inhibition is -248% (inactive).

In the case of `COc1ccc(-c2cc(C(=O)NNC(=S)NC(=O)c3c(-c4ccccc4)noc3C)[nH]n2)cc1`, the inhibition is -50.1% (inactive).

On to `Cc1ccc(C)c(-n2c3nc(=O)[nH]c(=O)c-3cc3cc([N+](=O)[O-])ccc32)c1`, for which the inhibition was 39.2% (active).

Take `COCC(=O)OC1CCn2c1nc1c2C(=O)C(C)=C(NC(C)=O)C1=O` (configuration not stated): the inhibition was 79.4% (active).

`O=C(CSc1n[nH]c(-c2cccnc2)n1)Nc1ccc([N+](=O)[O-])cc1Br`: the inhibition was 56.4% (active).

For the compound `O=C(O)c1ccc2ncsc2c1`, the inhibition was 48.1% (active).

Take `CCOC(=O)C1=C(Cc2ccc(Cl)cc2)C(=O)c2ccccc2C1=O`: the inhibition was 39.3% (active).

For `Cc1ccc(C)c(-n2nnnc2Sc2nnnn2-c2ccccc2)c1`, the inhibition is 38.7% (active).

Turning to `O=C(O)c1ccc(NC2=C(Cl)C(=O)c3ccccc3C2=O)cc1`, the inhibition is -94.3% (inactive).

In the case of `O=C(C1=C(c2ccccc2)C(=O)c2ccccc2C1=O)c1ccccc1`, the inhibition is 52% (active).

On to `CCOC(=O)C1=C(c2ccc(OC)cc2)C(=O)c2ccccc2C1=O`, for which the inhibition was 75% (active).

For the compound `CCCC(=O)NC1=C(Cl)C(=O)c2ccccc2C1=O`, the inhibition was 81.4% (active).

For `Cc1cc(C)nc(/N=c2/ssnc2Cl)c1`, the inhibition is -84.2% (inactive).

With `O=C(NC(=S)NNC(=O)c1cnccn1)c1ccc(F)cc1`, the inhibition was -36.1% (inactive).

For the compound `COc1cc(NC(=O)c2cnc(N)s2)cc(C(=O)Nc2cccc(C(F)(F)F)c2)c1`, the inhibition was 41.2% (active).

With `Cc1cc2nnc(SCC(=O)Nc3cc(S(=O)(=O)N4CCOCC4)ccc3Cl)n2c2ccccc12`, the inhibition is 37.4% (active).

In the case of `CCOC(=O)c1ccc(NC(=O)CSc2n[nH]c(-c3ccncc3)n2)cc1`, the inhibition is 50.3% (active).

On to `Cc1cc2cc(CCNC(=O)c3ccc(S(=O)(=O)N4CCCC4)cc3)c(=O)[nH]c2cc1C`, for which the inhibition is 53.2% (active).
